The panel holds about 83,000 compounds, 20% with a hit somewhere; the sample as a whole holds those more often.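 A percent growth of 40 corresponds to 60% growth inhibition; 0 means no net growth; -100 means all cells died. Active threshold: below 10.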 A number with no mark means an inactive call. The source made the active and inactive calls.
What follows are compounds tested on MDA-MB-435 melanoma (assay: NCI-60 one-dose screen, 48 h (100 = growth as untreated, 0 = no growth, -100 = all killed)). Details: 10 µM unless noted.

Row | Structure (SMILES) | growth
1 | CO/C=C/C(=O)c1cc2cnc3c(=N)cc(NC(=O)C(C)C)c([nH]1)c23 | -27.5% (active)
2 | Cc1cc2c(-c3nc4ccccn4c3Nc3cccc4ccccc34)c(O)c(O)cc2c(O)c1-c1c(C)cc2c(-c3nc4ccccn4c3Nc3cccc4ccccc34)c(O)c(O)cc2c1O | 21.6%
3 | Cc1cc(N2CCOCC2)nc(N(CCNc2ccnc3cc(Cl)ccc23)Cc2cccs2)n1 | -1.4% (active)
4 | CCCCCCCC(=O)SCC/C=C/[C@@H]1CC(=O)NCc2cc(ccn2)C2=N[C@@](C)(CS2)C(=O)N[C@@H](C(C)C)C(=O)O1 | -22.1% (active)
5 | Cc1sc2c(c1C)c(=O)nc1c(-c3nc4ccccc4s3)n[nH]n12 | 110%
6 | CC(C)(C)CC(C)(C)Nc1c(-c2c(O)c3ccccc3oc2=O)nc2c(Cl)cc(C(F)(F)F)cn12 | 103%
7 | CCOc1cccc(/C=N/NC(=O)c2ccccc2Nc2ccnc(C(F)(F)F)c2)c1O | 29.8%
8 | Cc1cc2c(-c3nc4ccccn4c3NC3CCCCC3)c(O)c(O)cc2c(O)c1-c1c(C)cc2c(-c3nc4ccccn4c3NC3CCCCC3)c(O)c(O)cc2c1O | 27.5%
9 | C=CCC(=O)N[C@H](/C=C/C(=O)O)Cc1ccc(-c2cc(Cl)cc(Cl)c2)cc1 | 103%
10 | CN1CCN(c2nc(NCCNc3ccnc4cc(Cl)ccc34)c3ccccc3n2)CC1 | -11.4% (active)
11 | C[C@@H](C[C@H](CCO)c1cc(C(F)(F)F)cc(C(F)(F)F)c1)c1ccc2ccccc2c1 | 38.8%
12 | C=C1C(=O)O[C@H]2[C@H]1CC/C(Cn1cc(-c3cc(C)c(C)cc3C)nn1)=C\CC[C@@]1(C)O[C@@H]21 | -56.3% (active)
13 | COc1ccc2c(CCCc3ccc(Cl)cc3Cl)c3[n+](cc2c1OC)CCc1cc2c(cc1-3)OCO2 | -71.2% (active)
14 | CCN1CCN(c2cc(C)nc(N(CCCNc3ccnc4cc(Cl)ccc34)Cc3ccc4c(c3)OCO4)n2)CC1 | -73.7% (active)
15 | O=C1CC(c2ccc(Cl)cc2)c2ncn(-c3cccc(Cl)c3)c2N1 (centres undefined) | -16.8% (active)
16 | Cc1ccccc1Nc1nc2nonc2nc1Nc1cccc(C)c1C | 55.7%
17 | Fc1ccc(NCc2cn(-c3ccccc3)nc2-c2ccc(OCc3ccccc3)cc2)cc1Cl | 102%
18 | CCCCCCCC(=O)SCC/C=C/[C@@H]1CC(=O)NCc2cccc(n2)C2=N[C@@](C)(CS2)C(=O)N[C@@H](C(C)C)C(=O)O1 | -9.48% (active)
19 | COC(=O)C1CCc2sc3ncnc(Nc4cn[nH]c4C(=O)Nc4ccc(CN5CCN(C)CC5)cc4)c3c21 (centres undefined) | 22.3%
20 | C=CC(=O)N(C)[C@H]1C[C@H]2OC(C)(C1OC)n1c3ccccc3c3c4c(c5c6ccccc6n2c5c31)C(=O)NC4 (some centres undefined) | 6.02% (active)

Row | Structure (SMILES) | growth
21 | Cc1cc(N(CCNc2ccnc3cc(Cl)ccc23)Cc2ccc3c(c2)OCO3)nc(N2CCN(C)CC2)n1 | -62.6% (active)
22 | CN1CCN(CCCOc2cccc3nc(Nc4ccc(Cl)c(C(F)(F)F)c4)ccc23)CC1 | -21.4% (active)
23 | Nc1c2c(c(O)c3c1=C(CO)C=N3)=NCCS2 | -82% (active)
24 | Cc1cc(O)c2c(c1)C1OC(=O)CCCCCN1C1=C2C(=O)c2cccc(OC3CC(O)C(O)C(C)O3)c2C1=O (centres undefined) | 13.1%
25 | CC1(C=O)NC(=O)NC1=O (centres undefined) | 111%
26 | COc1ccc(Nc2ncccc2NC(=O)c2cn(Cc3cccc(Oc4ccccc4)c3)nn2)cc1 | 77.8%
27 | OCCNC(=S)Nc1ccc(-c2nc(N3C[C@H]4CC[C@@H](C3)O4)c3cccn3n2)cc1 | 0.28% (active)
28 | O=C(c1ccccc1)C(c1ccccc1)N1CCOCC1 (centres undefined) | 109%
29 | NN1C(=O)CSC1=S | 100%
30 | CC12O[C@H](C[C@@H](OC(=O)CCC(=O)O)[C@H]1O)n1c3ccccc3c3c4c(c5c6ccccc6n2c5c31)C(=O)NC4=O | 8.34% (active)
31 | C=C1[C@@H](O)C[C@H]2C(C)(C)C[C@H](Cl)C[C@]2(C)[C@H]1C[C@H](O)[C@H]1CC(=O)NC1=O | -44.6% (active)
32 | COC(=O)[C@H](Cc1ccccc1)NC(=O)[C@@H](OC)[C@@H]1Cc2cc3cc(OC4CC(OC5CC(O)C(O)C(C)O5)C(O)C(C)O4)c(C)c(O)c3c(O)c2C(=O)[C@H]1OC1CC(OC2CC(OC3CC(C)(O)C(O)C(C)O3)C(O)C(C)O2)C(O)C(C)O1 (some centres undefined) | -69.4% (active)
33 | CCOC(=O)C1=C(C)N=C2Sc3cccc(OC)c3N2[C@H]1c1ccccn1 | 110%
34 | CNC(=O)c1cc(Oc2cccc3nc(Nc4ccc(Oc5ccccc5)cc4)ccc23)ccn1 | 66.1%
35 | COc1ccc(-c2nc(N)ncc2Oc2ccccc2OC)c(O)c1 | -16.6% (active)
36 | CSc1nc2ncncc2[nH]1 | 91.9%
37 | Nc1c2c(c(O)c3c1=C(CO)C=N3)=NCCS2=O (centres undefined) | -82.7% (active)
38 | CC(C)=CCc1cc2c(cc1O)C1=C(C(=O)C3=C(NCCS3(=O)=O)C1=O)C(C=C(C)C)O2 (centres undefined) | -62.3% (active)
39 | CC/C=C\C[C@H]1C/C=C2/C(=O)C=C[C@@H]2C/C=C\CCCC(=O)O1 | -45.5% (active)

Source: PubChem BioAssay (NCI)
